{"source": "PubChem BioAssay AID454", "about": "(Sanford-Burnham Center for Chemical Genomics, 2006)", "note": "About 25 (0.2%) of roughly 10,000 compounds were called active.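 How the source made its calls: active means compound among top-ranked inhibitors of TNF-induced VCAM-1 adhesion protein staining, with the hit upheld by image or statistical review; inactive means the rest, including hits rejected on review.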 The sample as a whole holds a higher share of actives than the screen did."}
{"assay": "inhibitors of TNFa-induced VCAM-1 surface display, cell-based, plate reader, pooled HUVEC, TNFa stimulus (AID 454)", "details": "HUVEC TNFa-induced VCAM-1 surface immunofluorescence; hits give high values,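 compound tested at 5 µM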"}
{"compound": "CCOc1ccccc1NC(=O)CCN1CCN(S(=O)(=O)c2ccc(Br)cc2)CC1", "inhibition": "inactive"}
{"compound": "CC(=O)OCC(=O)[C@H]1CC[C@H]2[C@@H]3CCC4=CC(=O)CC[C@]4(C)[C@H]3CC[C@]12C", "inhibition": "inactive"}
{"compound": "CS(=O)(=O)N1CCc2cc(C(=O)N3CCCCC3)ccc21", "inhibition": "inactive"}
{"compound": "CCOCCn1c(CN2CCC(Cc3ccccc3)CC2)nc2c1c(=O)n(C)c(=O)n2C", "inhibition": "inactive"}
{"compound": "COc1ccccc1Nc1nc(N)nc(CN2CCN(c3ccccc3F)CC2)n1", "inhibition": "inactive"}
{"compound": "CC(=O)N1CCN(c2ccc(N=Cc3c(O)n(Cc4ccccc4)c(=O)[nH]c3=O)cc2)CC1", "inhibition": "inactive"}
{"compound": "COC(=O)c1ccc(CSc2nc3c(cnn3-c3ccc(F)cc3)c(=O)[nH]2)o1", "inhibition": "inactive"}
{"compound": "CO[C@H]1C[C@@H]2CC[C@@H](C)[C@@](O)(O2)C(=O)C(=O)N2CCCC[C@H]2C(=O)O[C@H]([C@H](C)C[C@@H]2CC[C@@H](O)[C@H](OC)C2)CC(=O)[C@H](C)C=C(C)[C@@H](O)[C@@H](OC)C(=O)[C@H](C)C[C@H](C)C=CC=CC=C1C", "inhibition": "88.8% (active)"}
{"compound": "CCc1ccc2[nH]c(=O)c(C(c3nnnn3CC3CCCO3)N3CCN4CCCC4C3)cc2c1", "note": "(stereo not drawn)", "inhibition": "inactive"}
{"compound": "COc1ccc(N(CC(=O)Nc2cc(C)ccc2C)S(=O)(=O)c2c(C)nn(C)c2C)cc1", "inhibition": "inactive"}
{"compound": "O=C(COc1ccccc1Cl)NCc1ccco1", "inhibition": "inactive"}
{"compound": "C[C@]12CC[C@H]3[C@@H](CCC4=CC(=O)CC[C@@]43C)[C@@H]1CC[C@@H]2C(=O)CO", "inhibition": "inactive"}
{"compound": "CCOC(=O)CS(=O)(=O)c1nc(-c2ccccc2)cc(C(F)(F)F)n1", "inhibition": "inactive"}
{"compound": "O=C(c1ccccc1)c1ccc(N2CCOCC2)c(NC(=O)c2ccco2)c1", "inhibition": "inactive"}
{"compound": "COc1ccc(C(=O)N2CCN(c3nc4cc(C)ccc4cc3C#N)CC2)c(OC)c1", "inhibition": "inactive"}
{"compound": "CCC(=O)N[C@@H]1CC(C(C)(C)NC(=O)CC)CC=C1C", "note": "(stereo partly drawn)", "inhibition": "inactive"}
{"compound": "CCCn1c(NC(=O)C2COc3ccccc3O2)nc2ccccc21", "note": "(stereo not drawn)", "inhibition": "inactive"}
{"compound": "CCOC(=O)c1[nH]c2ccc(C)cc2c1NC(=O)CN1CCCCC1", "inhibition": "inactive"}
{"compound": "O=C(Nc1ccc(-c2noc(-c3cccs3)n2)cc1)c1cccnc1", "inhibition": "inactive"}
{"compound": "CCC(C)NC(=O)CC1Oc2ccc(C)cc2NC1=O", "note": "(stereo not drawn)", "inhibition": "inactive"}
{"compound": "Cc1[nH]n(C(N)=S)c(=O)c1C(c1ccccc1)C(C#N)C#N", "note": "(stereo not drawn)", "inhibition": "inactive"}
{"compound": "CC(=O)NC(CCS(C)(=O)=O)C(=O)Nc1cccc2ccccc12", "note": "(stereo not drawn)", "inhibition": "inactive"}
{"compound": "O=C(Nc1nc2c(s1)CCc1ccccc1-2)c1cccs1", "inhibition": "inactive"}
